Assay [1] concerns the target T1, Serine/threonine-protein kinase Nek9 (Homo sapiens) (UniProt Q8TD19).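 Further: each value is a mean percent inhibition of NEK9.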
T1 sequence (whole entry): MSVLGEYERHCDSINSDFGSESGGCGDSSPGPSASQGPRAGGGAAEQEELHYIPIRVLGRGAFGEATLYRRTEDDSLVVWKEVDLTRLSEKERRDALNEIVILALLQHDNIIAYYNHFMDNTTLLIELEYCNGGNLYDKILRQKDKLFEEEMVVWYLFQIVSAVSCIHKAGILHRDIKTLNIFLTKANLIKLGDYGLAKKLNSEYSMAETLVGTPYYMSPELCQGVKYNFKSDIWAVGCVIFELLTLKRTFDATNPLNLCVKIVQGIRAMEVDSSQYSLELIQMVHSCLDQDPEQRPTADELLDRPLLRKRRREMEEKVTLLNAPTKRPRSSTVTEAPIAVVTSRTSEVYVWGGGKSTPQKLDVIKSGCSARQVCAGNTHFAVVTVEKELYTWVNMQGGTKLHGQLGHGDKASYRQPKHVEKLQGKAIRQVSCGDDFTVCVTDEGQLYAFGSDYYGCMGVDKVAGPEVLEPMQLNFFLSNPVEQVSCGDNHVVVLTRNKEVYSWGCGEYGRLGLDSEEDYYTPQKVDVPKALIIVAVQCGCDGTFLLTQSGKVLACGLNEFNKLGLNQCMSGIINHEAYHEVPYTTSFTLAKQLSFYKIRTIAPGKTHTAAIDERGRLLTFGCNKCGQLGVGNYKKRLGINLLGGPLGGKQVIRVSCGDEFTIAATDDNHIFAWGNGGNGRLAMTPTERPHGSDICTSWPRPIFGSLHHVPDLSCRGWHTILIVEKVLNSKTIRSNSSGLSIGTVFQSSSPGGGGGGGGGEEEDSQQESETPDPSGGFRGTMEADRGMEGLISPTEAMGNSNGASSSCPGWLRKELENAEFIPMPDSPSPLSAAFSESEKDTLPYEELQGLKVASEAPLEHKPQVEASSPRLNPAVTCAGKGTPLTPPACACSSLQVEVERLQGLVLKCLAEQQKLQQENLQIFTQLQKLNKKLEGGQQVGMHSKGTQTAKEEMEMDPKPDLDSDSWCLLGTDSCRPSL
The note with it: at 1 µM.

Assay [2] addresses Serine/threonine-protein kinase PLK1 (Homo sapiens) (UniProt P53350). The note with it: at 0.1 µM.
For assay [3] the target is unchanged. The settings on record: at 1 µM.
Assay [4] deals with T2, Dual specificity protein kinase TTK (Homo sapiens) (UniProt P33981).
T2 sequence (whole entry): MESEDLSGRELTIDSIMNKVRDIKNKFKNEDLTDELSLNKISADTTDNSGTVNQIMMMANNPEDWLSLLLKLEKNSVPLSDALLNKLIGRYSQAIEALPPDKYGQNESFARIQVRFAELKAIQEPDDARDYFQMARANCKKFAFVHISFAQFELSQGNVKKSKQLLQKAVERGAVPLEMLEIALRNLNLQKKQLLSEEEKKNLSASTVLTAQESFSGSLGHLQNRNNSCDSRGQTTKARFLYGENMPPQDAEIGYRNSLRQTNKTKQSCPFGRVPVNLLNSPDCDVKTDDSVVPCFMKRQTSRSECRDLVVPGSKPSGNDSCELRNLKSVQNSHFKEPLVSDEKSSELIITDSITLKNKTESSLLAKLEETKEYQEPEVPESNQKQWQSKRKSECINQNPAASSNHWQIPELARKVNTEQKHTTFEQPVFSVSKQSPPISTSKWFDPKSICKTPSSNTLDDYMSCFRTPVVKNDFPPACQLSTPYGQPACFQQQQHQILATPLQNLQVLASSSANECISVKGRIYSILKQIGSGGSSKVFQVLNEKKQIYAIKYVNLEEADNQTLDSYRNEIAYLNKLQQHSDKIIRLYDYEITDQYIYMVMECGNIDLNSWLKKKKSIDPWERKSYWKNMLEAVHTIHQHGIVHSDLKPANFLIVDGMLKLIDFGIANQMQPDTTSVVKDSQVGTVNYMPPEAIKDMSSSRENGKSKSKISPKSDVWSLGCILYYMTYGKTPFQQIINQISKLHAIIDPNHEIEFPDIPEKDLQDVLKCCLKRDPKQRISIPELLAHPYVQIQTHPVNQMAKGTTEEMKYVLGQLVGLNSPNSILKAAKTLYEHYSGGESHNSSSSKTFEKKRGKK
The note with it: at 0.1 µM.

Assay [5] concerns T3, Receptor-type tyrosine-protein kinase FLT3 (Homo sapiens), P36888 [D835Y].
T3 sequence (whole entry): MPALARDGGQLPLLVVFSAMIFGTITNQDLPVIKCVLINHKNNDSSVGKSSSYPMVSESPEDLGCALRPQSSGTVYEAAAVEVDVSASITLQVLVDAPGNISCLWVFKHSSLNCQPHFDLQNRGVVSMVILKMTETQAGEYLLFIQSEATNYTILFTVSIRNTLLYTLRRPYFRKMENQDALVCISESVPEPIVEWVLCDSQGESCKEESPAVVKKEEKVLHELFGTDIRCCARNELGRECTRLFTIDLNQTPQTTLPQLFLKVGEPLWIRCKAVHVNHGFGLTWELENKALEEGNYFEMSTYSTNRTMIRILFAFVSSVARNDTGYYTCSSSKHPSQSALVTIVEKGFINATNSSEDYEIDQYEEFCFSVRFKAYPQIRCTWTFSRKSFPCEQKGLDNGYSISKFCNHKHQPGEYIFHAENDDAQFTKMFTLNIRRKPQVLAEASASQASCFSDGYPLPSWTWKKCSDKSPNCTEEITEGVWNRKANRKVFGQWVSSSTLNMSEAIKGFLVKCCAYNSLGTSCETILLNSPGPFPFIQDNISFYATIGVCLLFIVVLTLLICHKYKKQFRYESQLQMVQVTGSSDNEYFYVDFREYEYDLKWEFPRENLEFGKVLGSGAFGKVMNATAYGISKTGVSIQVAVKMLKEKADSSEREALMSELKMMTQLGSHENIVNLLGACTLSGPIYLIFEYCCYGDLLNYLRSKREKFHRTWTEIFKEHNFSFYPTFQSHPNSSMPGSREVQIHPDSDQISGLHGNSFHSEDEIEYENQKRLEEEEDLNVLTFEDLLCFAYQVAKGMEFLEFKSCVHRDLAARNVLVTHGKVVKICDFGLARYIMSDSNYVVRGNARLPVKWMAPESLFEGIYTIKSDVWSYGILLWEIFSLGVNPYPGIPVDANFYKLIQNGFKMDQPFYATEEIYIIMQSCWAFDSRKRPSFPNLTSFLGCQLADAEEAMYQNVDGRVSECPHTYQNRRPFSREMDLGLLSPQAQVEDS
The note with it: at 1 µM.

In assay [6] the target is Vascular endothelial growth factor receptor 3 (Homo sapiens) (UniProt P35916). The note with it: at 0.1 µM.
Chain of Vascular endothelial growth factor receptor 3 (Homo sapiens) (P35916 whole entry): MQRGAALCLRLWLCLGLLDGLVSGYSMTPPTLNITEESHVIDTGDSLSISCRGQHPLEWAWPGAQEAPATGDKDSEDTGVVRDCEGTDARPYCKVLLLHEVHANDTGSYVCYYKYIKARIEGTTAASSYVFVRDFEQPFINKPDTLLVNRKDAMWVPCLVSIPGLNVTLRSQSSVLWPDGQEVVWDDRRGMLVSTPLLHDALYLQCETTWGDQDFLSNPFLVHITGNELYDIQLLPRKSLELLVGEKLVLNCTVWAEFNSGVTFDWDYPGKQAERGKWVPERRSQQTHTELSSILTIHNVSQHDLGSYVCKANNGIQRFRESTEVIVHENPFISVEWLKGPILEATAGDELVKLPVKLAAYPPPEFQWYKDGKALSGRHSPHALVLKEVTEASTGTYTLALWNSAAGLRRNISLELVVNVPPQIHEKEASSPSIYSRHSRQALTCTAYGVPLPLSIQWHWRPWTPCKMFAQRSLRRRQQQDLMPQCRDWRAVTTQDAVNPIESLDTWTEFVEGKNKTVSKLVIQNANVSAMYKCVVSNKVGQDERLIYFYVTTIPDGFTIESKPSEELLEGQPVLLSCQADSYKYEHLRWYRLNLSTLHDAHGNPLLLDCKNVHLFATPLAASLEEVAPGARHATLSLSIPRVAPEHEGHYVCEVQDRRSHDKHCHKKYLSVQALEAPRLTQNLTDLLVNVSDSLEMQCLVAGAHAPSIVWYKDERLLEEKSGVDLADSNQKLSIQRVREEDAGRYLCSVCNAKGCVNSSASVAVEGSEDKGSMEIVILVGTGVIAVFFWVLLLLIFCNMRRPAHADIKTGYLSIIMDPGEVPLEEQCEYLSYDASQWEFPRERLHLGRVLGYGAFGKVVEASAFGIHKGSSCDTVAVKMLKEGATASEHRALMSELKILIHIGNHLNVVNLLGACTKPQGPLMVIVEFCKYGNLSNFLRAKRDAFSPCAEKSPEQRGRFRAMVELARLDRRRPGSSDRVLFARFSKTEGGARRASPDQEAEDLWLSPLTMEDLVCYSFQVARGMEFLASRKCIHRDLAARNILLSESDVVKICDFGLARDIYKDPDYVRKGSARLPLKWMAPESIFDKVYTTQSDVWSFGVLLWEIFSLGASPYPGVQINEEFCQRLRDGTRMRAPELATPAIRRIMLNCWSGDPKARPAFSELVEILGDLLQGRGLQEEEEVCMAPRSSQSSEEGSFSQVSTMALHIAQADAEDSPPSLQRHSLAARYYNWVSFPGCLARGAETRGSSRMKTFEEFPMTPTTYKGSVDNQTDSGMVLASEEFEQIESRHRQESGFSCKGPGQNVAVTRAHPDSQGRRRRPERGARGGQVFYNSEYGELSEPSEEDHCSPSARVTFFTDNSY
The target is the same in assay [7]. The settings on record: at 1 µM.
The target of assay [8] is Macrophage colony-stimulating factor 1 receptor (Homo sapiens) (UniProt P07333). The settings on record: at 0.1 µM.
Chain of Macrophage colony-stimulating factor 1 receptor (Homo sapiens) (P07333 whole entry): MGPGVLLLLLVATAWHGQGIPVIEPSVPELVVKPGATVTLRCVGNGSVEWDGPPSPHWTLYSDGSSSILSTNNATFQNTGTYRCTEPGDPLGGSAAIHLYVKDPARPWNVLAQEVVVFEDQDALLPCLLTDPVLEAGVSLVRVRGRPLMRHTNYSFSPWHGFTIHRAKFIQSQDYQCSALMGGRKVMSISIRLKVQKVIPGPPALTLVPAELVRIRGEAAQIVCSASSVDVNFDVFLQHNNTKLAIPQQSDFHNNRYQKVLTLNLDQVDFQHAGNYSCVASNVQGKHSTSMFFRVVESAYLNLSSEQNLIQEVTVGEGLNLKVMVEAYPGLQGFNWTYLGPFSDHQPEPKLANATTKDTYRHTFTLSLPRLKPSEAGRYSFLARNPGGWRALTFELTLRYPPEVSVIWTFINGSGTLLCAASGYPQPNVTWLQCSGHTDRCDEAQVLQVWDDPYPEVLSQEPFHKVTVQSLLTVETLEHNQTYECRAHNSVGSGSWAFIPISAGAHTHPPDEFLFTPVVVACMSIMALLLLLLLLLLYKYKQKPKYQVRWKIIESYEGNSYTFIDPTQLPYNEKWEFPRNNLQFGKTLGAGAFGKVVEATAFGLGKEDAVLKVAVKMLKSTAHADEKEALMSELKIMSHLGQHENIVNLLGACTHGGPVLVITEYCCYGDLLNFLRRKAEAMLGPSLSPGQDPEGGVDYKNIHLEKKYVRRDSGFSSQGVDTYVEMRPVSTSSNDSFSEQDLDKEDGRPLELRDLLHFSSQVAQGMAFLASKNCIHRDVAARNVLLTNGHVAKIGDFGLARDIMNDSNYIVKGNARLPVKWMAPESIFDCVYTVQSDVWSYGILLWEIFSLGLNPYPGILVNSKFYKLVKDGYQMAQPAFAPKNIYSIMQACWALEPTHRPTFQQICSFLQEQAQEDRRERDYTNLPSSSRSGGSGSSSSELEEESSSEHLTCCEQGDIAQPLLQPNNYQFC
Assay [9] has the same target. The note with it: at 1 µM.
The target in assay [10] is Tyrosine-protein kinase Fyn (Homo sapiens) (UniProt P06241). The note with it: at 0.1 µM.
Chain of Tyrosine-protein kinase Fyn (Homo sapiens) (P06241 2-537 limits assumed): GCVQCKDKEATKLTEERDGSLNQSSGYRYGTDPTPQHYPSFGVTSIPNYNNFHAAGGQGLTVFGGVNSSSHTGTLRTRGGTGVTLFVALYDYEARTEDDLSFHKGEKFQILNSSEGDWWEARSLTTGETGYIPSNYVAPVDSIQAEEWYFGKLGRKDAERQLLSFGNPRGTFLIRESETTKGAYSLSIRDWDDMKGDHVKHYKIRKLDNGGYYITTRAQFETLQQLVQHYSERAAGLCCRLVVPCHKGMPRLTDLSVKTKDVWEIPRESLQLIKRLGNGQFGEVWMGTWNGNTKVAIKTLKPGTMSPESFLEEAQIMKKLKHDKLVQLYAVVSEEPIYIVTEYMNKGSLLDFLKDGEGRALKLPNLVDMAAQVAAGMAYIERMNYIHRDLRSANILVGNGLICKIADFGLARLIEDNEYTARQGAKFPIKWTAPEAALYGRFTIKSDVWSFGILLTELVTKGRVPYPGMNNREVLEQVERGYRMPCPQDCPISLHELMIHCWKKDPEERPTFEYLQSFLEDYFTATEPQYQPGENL

The text below walks through data of ChEMBL document CHEMBL1961873, “Compounds: GSK PKIS; Assays: Nanosyn kinase panel” (2012).

By inhibition is commonly meant the relative decrease from the control value, in per cent.

Chain of Serine/threonine-protein kinase PLK1 (Homo sapiens) (P53350 whole entry): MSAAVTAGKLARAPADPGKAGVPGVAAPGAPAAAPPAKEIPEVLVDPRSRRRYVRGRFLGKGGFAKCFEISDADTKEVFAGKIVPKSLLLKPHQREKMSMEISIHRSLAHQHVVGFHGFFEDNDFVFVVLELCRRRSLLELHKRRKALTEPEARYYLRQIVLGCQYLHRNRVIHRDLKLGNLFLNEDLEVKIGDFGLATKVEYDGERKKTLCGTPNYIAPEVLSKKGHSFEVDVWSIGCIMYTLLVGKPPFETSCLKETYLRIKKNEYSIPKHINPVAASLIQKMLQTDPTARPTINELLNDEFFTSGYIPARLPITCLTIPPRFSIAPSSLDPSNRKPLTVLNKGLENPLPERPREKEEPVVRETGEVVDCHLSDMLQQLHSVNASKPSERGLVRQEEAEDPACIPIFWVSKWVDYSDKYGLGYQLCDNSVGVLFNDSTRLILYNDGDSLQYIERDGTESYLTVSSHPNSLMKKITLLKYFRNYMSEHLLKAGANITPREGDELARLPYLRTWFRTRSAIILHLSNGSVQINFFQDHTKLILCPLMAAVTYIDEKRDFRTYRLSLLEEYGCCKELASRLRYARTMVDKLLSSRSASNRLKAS

As for `c1ccc(COc2ccc(Nc3ncnc4ccc(-c5ccco5)cc34)cc2)cc1`, the inhibition in [1] is 5.01%; in assay [2], 1.78%; in [3], 0.52%; in assay [4] it was 5.13%; in assay [5] it was -0.59%; in [6], 1.83%. Moreover, the inhibition in assay [7] is 0.93%; in assay [8] it was -2.64%; in [9], 0.74%; in assay [10], 0.27%.

In the case of `CCn1c(-c2nonc2N)nc2cnc(Oc3cccc(NC(=O)c4ccc(N(C)C)cc4)c3)cc21`, the inhibition came out at 5.29% in assay [1]; 1.86% in [2]; 1.97% in assay [3]; 3.52% in assay [4]; 0.83% in [5]; 0.61% in assay [6]. Further, the inhibition in assay [7] was 2.01%; in assay [8] it was -0.02%; in [9] it was 0.23%; in assay [10], 1.66%.

Regarding `CC(C)COC(=O)c1ccc2c(c1)/C(=C/Nc1ccc(S(N)(=O)=O)cc1)C(=O)N2`, the inhibition was determined as 0.18% in assay [1]; 1.14% in assay [2]; 2.98% in [3]; 53.6% in [4]; 86.5% in assay [5]; 30.1% in assay [6]. The inhibition in assay [7] came to 80.6%; in [8], 7.27%; in assay [9] it was 45.8%; in assay [10], 22.6%.

Regarding `CC(=O)NCc1cccc(C#Cc2cncnc2Nc2ccc(OCc3cccc(F)c3)c(Cl)c2)c1`, the inhibition in assay [1] was -3.77%; in assay [2] it was 1.79%; in [3] it was 1.35%; in assay [4], 8.83%; in assay [5], -1.12%; in assay [6], 2.27%. Further, the inhibition is 3.6% in assay [7], 1.13% in assay [8], 0.82% in assay [9] and 1.08% in assay [10].

Consider `CCCN1CCC(c2ccc(Nc3nc(Nc4cc(F)ccc4C(N)=O)c4cc[nH]c4n3)c(OC)c2)CC1`, for which the inhibition in assay [1] is 32.5%; in [2] it was 12.5%; in assay [3], 49.8%; in assay [4], 81.5%; in assay [5], 56%; in assay [6], -1.93%. Moreover, the inhibition in assay [7] was 2.22%; in assay [8], 34.3%; in [9], 81.5%; in [10], 3.91%.

With `CS(=O)(=O)CCNCc1coc(-c2ccc3ncnc(Nc4ccc(OCc5ccccc5)cc4)c3c2)c1`, the inhibition in [1] came out at 15.4%; in [2], 4.26%; in [3], 5.02%; in [4], 5.49%; in assay [5], 4.15%; in assay [6] it was 4.45%. In addition, the inhibition turned out to be 2.92% in assay [7], 0.22% in assay [8], 7.42% in [9] and 1.47% in assay [10].

For `CCNC(=O)O[C@H]1CN[C@H](C#Cc2cc3ncnc(Nc4ccc(OCc5cccc(F)c5)c(Cl)c4)c3s2)C1`, the inhibition worked out at 4.6% in assay [1]; 3.22% in [2]; 3.29% in assay [3]; 2.67% in [4]; 2.57% in assay [5]; 5.21% in assay [6]. For the same compound, the inhibition in assay [7] is -0.66%; in assay [8], 3.01%; in assay [9] it was 2.53%; in assay [10], 3.33%.

As for `COc1ccc(-c2cc(-c3c[nH]nc3-c3ccccn3)ccn2)cc1`, the inhibition came out at 9.65% in [1]; 3.67% in assay [2]; 4.38% in assay [3]; 13.4% in assay [4]; 1.61% in assay [5]; 5.28% in assay [6]. Moreover, the inhibition in assay [7] came out at 4.26%; in [8] it was 6.09%; in [9], 5.24%; in [10] it was 3.23%.

In the case of `CNC(=O)c1cncc(/C=C/c2ccccc2Cl)c1`, the inhibition in [1] was 3.22%; in assay [2], -0.94%; in assay [3], -0.72%; in assay [4], 1.16%; in assay [5], 7.46%; in assay [6] it was 15.2%. Also, the inhibition in [7] was 13.6%; in assay [8], 3.45%; in assay [9], 4.05%; in assay [10] it was 2.42%.

Take `Nc1nc(-c2ccc(F)cc2)c(-c2ccc3ncccc3n2)s1`: the inhibition in assay [1] worked out at 11.1%; in assay [2], 3.57%; in assay [3], 6.9%; in [4] it was 9.86%; in assay [5] it was 6.56%; in [6] it was 4.58%. Also, the inhibition in assay [7] turned out to be 11.6%; in assay [8] it was 3.44%; in assay [9] it was 7.59%; in assay [10] it was 2.8%.

Turning to `Fc1ccc(-c2nn3ccccc3c2-c2ccncc2)cc1`, the inhibition in assay [1] is 1.86%; in [2], 1.11%; in assay [3] it was 0.66%; in assay [4], 1.74%; in assay [5], 1.27%; in assay [6], -0.54%. Moreover, the inhibition is 1.83% in assay [7], -0.59% in [8], 7.67% in assay [9] and 0.52% in assay [10].

As to `COc1cc2ncn(-c3cc(OCc4ccccc4C(F)(F)F)c(C(=O)N(C)C)s3)c2cc1OC`, the inhibition came out at 3.25% in assay [1]; 3.97% in assay [2]; 3.34% in assay [3]; 4.69% in assay [4]; 1.1% in assay [5]; 0.79% in assay [6]. The inhibition was found to be 15.2% in assay [7], 4.5% in assay [8], 3.31% in assay [9] and 1.31% in assay [10].

For the compound `CNC(=O)c1cccc(C#Cc2cncnc2Nc2ccc(OCc3cccc(F)c3)c(Cl)c2)c1`, the inhibition in assay [1] was 4.28%; in assay [2] it was -0.42%; in assay [3], 0.52%; in assay [4], 3.66%; in assay [5], 0.94%; in assay [6], -2.07%. The inhibition turned out to be 3.4% in assay [7], 1.48% in assay [8], 7.16% in assay [9] and 1.46% in assay [10].

Take `CC(C)(CO)CNC(=O)c1ccc2c(c1)/C(=N/Nc1ccc(S(N)(=O)=O)cc1)C(=O)N2`: the inhibition in assay [1] came out at 8.02%; in assay [2], 1.21%; in assay [3], 0.88%; in assay [4] it was 61.5%; in [5], 45.6%; in assay [6] it was 4.05%. Further, the inhibition in assay [7] is 44.3%; in assay [8], -6.57%; in assay [9], 3.69%; in assay [10] it was 10.9%.

As to `CCN1CCC(CC(=O)Nc2n[nH]c3nnc(-c4cccc(F)c4F)cc23)CC1`, the inhibition in assay [1] is -3.93%; in assay [2], 2.14%; in assay [3] it was -0.76%; in assay [4], 4.15%; in assay [5], -2.23%; in assay [6], 1.01%. Further, the inhibition is 1.82% in assay [7], -1.12% in [8], 5.72% in assay [9] and -0.21% in [10].

Regarding `Clc1ccc(-c2nn3ncccc3c2-c2ccnc(Nc3ccccc3)n2)cc1`, the inhibition was -3.71% in assay [1]; -9.28% in [2]; 3.17% in assay [3]; 3.63% in assay [4]; -0.74% in assay [5]; 4.99% in [6]. The inhibition is 16.2% in assay [7], 4.3% in assay [8], 32.3% in assay [9] and 9.12% in assay [10].
